Assay results as given in PubChem BioAssay (NCATS).
Results filed as inconclusive are left out. The source made the active and inactive calls. Calls come from the whole dose curve; as a rule, active = well fitted curve in the direction sought with a large enough effect; inconclusive = small, poorly fitted or top-dose-only effect, or another doubt; inactive = no such curve, though single readings can be large; an effect the other way counts as inactive or inconclusive.

Tested on: not listed separately
Experiment: Primary fluorescence-based thiol-reactive (MSTI) qHTS assay for identification of artifact compounds. (AID 1845221); note: nearly all actives have a fitted effect of over 65% in size; note: potency is the fitted concentration of half-maximal effect;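 for activity change, negative = thiol reactive: thiol-reactive compounds lower the probe fluorescence signal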
Details: MSTI thiol-reactivity probe, 1 h; series mostly up to 53.8 µM; activity change, negative = thiol reactive: at the top concentration
Method in brief: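 Compounds were incubated 1 h at room temperature in the dark with the MSTI probe (4 uM) in PBS pH 7.4, 2% DMSO. Signals were normalized between Acetyl-MSTI and MSTI.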

SMILES	activity change, negative = thiol reactive	Potency
CC(=O)N1CCN([C@H]2CCN(C(=O)N(C)[C@H](C)c3cc(C(F)(F)F)cc(C(F)(F)F)c3)[C@@H](c3ccc(F)cc3C)C2)CC1	-25.3% (inactive)	
COc1ccccc1-c1c[nH]c2ncc(-c3cncc(C(=O)N(C)C)c3)cc12	22.6% (inactive)	
Fc1ccccc1CNCc1ccc(-c2ccnc3[nH]ccc23)cc1	144% (inactive)	
CCCCc1nc(C)c(CC(=S)N(C)C)c(=O)n1Cc1ccc(-c2ccccc2-c2nn[nH]n2)cc1	116% (inactive)	
Clc1ccccc1CNCC1CCC(CNCc2ccccc2Cl)CC1 (stereo not given)	15.1% (inactive)	
CC[C@H]1OC(=O)[C@H](C)[C@@H](O[C@H]2C[C@@](C)(OC)[C@@H](O)[C@H](C)O2)[C@H](C)[C@@H](O[C@@H]2O[C@H](C)C[C@H](N(C)C)[C@H]2O)[C@](C)(O)C[C@@H](C)/C(=N/OCOCCOC)[C@H](C)[C@@H](O)[C@]1(C)O	23.1% (inactive)	
C[C@@H](CN1CCC(n2c(=O)[nH]c3cc(Cl)ccc32)CC1)NC(=O)c1ccc2ccccc2c1	-22.2% (inactive)	
CN(C)CC(=O)Nc1ccc2[nH]c(=O)c3ccccc3c2c1	-1.58% (inactive)	
COc1ccc2c(c1)CN(C(=O)CCN1CCC(Cc3ccccc3)CC1)CCS2	19.5% [at 25.6 µM] (inactive)	
COc1ccc(-c2nc(-c3cc(C(F)(F)F)cc(C(F)(F)F)c3)n(Cc3ccc(C(N)=O)cc3)c2-c2ccc(OC)cc2)cc1	44.9% (inactive)	
CNc1cc(OC)c(C(=O)N[C@@H]2CCN(Cc3ccccc3)[C@@H]2C)cc1Cl	0.421% (inactive)	
CC(=O)Nc1ccc(C(=O)Nc2ccccc2N)cc1	-13.8% [at 25.6 µM] (inactive)	
CCOC(=O)CCC(=O)O[C@H]1[C@H](O[C@@H]2[C@@H](C)[C@H](O[C@H]3C[C@@](C)(OC)[C@@H](O)[C@H](C)O3)[C@@H](C)C(=O)O[C@H](CC)[C@@](C)(O)[C@H](O)[C@@H](C)C(=O)[C@H](C)CC2(C)O)O[C@H](C)C[C@@H]1N(C)C (stereo not given in full)	27.5% (inactive)	
C=C(C(=O)O)C1CC2=C(C)C(=O)CC2C(C)CC1O (stereo not given)		26.7 µM (active)
CCC(=O)Nc1cccc(Oc2nc(Nc3ccc(N4CCN(C)CC4)cc3OC)ncc2Cl)c1		1.89 µM (active)
Cc1cc(CN)cc(C)c1NC(=O)c1ccc(-c2cc(Cl)ccc2Cl)o1	7.16% (inactive)	
C=C1C(=O)O[C@@H]2C[C@@]3(C)CCC[C@H](C)C3=C[C@H]12	29.9% (inactive)	

SMILES	activity change, negative = thiol reactive	Potency
C=C1C(=O)O[C@@H]2[C@H]1[C@H](O)C[C@]1(C)[C@@H](O)CC=C(C)[C@@H]21	6.35% (inactive)	
CC(C)c1ccc(NC(=O)C(c2ccccc2)N(C)C(=O)Cc2c[nH]c3ccccc23)cc1 (stereo not given)	139% (inactive)	
O=C(Nc1cccc(C(F)(F)F)c1)c1ccccc1NCc1ccncc1	223% (inactive)	
Cc1cc(C)c(NC(=O)N(Cc2ccc3c(c2)Cc2ccccc2-3)C2CCCCCC2)c(C)c1	1.36% (inactive)	
CN(Cc1ccc(C(=O)O)cc1)c1ccc(OCc2c(-c3c(Cl)cccc3Cl)noc2C2CC2)nc1C(F)(F)F	199% (inactive)	
Cn1nccc1Nc1nccc(-c2ccn([C@H](CO)c3ccc(Cl)c(F)c3)c(=O)c2)n1	959% (inactive)	
C[N+]1(C)[C@@H]2CC[C@H]1CC(OC(=O)C(O)c1ccccc1)C2 (stereo not given in full)	-3.84% (inactive)	
CC1CCN(c2cc(NC(=O)c3ccccc3)ncn2)CC1	9.58% (inactive)	
CCOc1ccc(-c2nc(-c3cccc4c3CCC4NCCO)no2)cc1OCC (stereo not given)	62.2% (inactive)	
CCC(=O)c1cc(-c2ccc(Cl)cc2)n(-c2ccc(S(N)(=O)=O)cc2)c1C	166% (inactive)	
COc1cc2nc(-c3cc(F)ccc3O)nc(N[C@@H]3CNC[C@H]3C(C)(C)O)c2cc1OC	95.1% (inactive)	
O=C(/C=C/n1cnc(-c2cc(C(F)(F)F)cc(C(F)(F)F)c2)n1)NNc1cnccn1	-2.81% (inactive)	
COc1cc(-c2cc(-c3cccc(O)c3)cnc2N)cc(OC)c1OC	63.8% (inactive)	
COc1c(N2CC3CCCNC3C2)c(F)cc2c(=O)c(C(=O)O)cn(C3CC3)c12 (stereo not given)	6.26% (inactive)	
COc1ccc(Cl)cc1[C@@]1(F)C(=O)Nc2cc(C(F)(F)F)ccc21	43.3% (inactive)	
COc1ccc(-c2c(C)c(C(=O)NN3CCCCC3)nn2-c2ccc(Cl)cc2Cl)cc1	-23.8% (inactive)	
C[C@H](NC(=O)C(C)(C)Oc1ccc(C(F)(F)F)cn1)[C@@H](Cc1ccc(Cl)cc1)c1cccc(C#N)c1	170% (inactive)	

Tested on: Nanoluciferase (engineered Oplophorus gracilirostris luciferase)
Experiment: Primary Nanoluciferase (NLuc) qHTS assay for identification of artifact compounds. (AID 1845222);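 note: 0% = DMSO and -100% = no enzyme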
Details: NLuc-conditioned medium, Nano-Glo luminescence, 5 min; series mostly up to 54.1 µM; activity, negative = inhibition: at the top concentration
Method in brief: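 Compounds are pinned into diluted (1:55) conditioned medium of NLuc-expressing S16 cells and held 15 min at room temperature protected from light. Nano-Glo substrate follows, and luminescence is read 5 min later.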

SMILES	activity, negative = inhibition
CC(=O)N1CCN([C@H]2CCN(C(=O)N(C)[C@H](C)c3cc(C(F)(F)F)cc(C(F)(F)F)c3)[C@@H](c3ccc(F)cc3C)C2)CC1	2.51% (inactive)
